Screening results as filed in PubChem BioAssay.
A selection: hits, their analogues and other compounds. The true share with any hit is near 3.2%.
KDM4E inh: JMJD2E (human) inhibition; Potency, µM (doses to about 57.1 µM), actives largely listed as inhibitors; AID 2147; JMJD2E catalytic domain, FDH-coupled NADH fluorescence (FDH is formaldehyde dehydrogenase); B2RXH2; 1.6% of 230,000 active; active = well fitted inhibition curve with a large enough effect, not every such curve was filed as active; inconclusive = small, poorly fitted or top-dose-only effect, or another doubt; inactive = no such curve, though single readings can be large or run the other way; also: nearly all actives have a fitted effect of over 50% in size
LMNA splice mod: changes lamin A minigene splicing in HeLa cells. HeLa LMNA splicing GFP/RFP minigene ratio, 48 h. Potency, µM (titrated, usually from 46.1 µM), most hits filed as inhibitors. 0.01% of 200,000 active; active = well fitted inhibition curve with a large enough effect in the signal ratio, with a control signal flat, not every such curve was filed as active; inconclusive = small, poorly fitted or top-dose-only effect, or effect the other way, or a change in a side signal; the % refers to the signal ratio
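S3 HeLa cells stably expressing lamin A-EGFP splicing minigene plus DsRed2, 600 cells/well, 48 h compound exposure at 37C. Laser-scanning cytometry; analysed as GFP (500-530 nm)/RFP (575-640 nm) total intensity ratio; 0.5% DMSO vehicle.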
Tau fluor counter: counter-screen for tau fibril formation inhibitors | 0.93% of 280,000 active | Potency, µM (titrated, usually from 57.7 µM) | tau K18 P301L Alexa594 fluorescence, heparin fibrillization; also: nearly all actives have a fitted effect of over 55% in size
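Human K18 P301L tau (15 uM unlabeled plus 0.24 uM Alexa 594-labeled, final) in 100 mM sodium acetate pH 7 was mixed with compound and 20 uM heparin and incubated 6 hr at 37 C.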
CBFb-RUNX1 inh: blocks binding between human CBF-beta and RUNX1. 230,000 tested, under 10 active. AlphaScreen CBFb-His/RUNX1-biotin binding, biochemical. Q01196+Q13951. Potency, µM (titrated, usually from 59.8 µM), actives largely listed as inhibitors. AID 1477
Target sequence (Q01196 whole entry, looked up): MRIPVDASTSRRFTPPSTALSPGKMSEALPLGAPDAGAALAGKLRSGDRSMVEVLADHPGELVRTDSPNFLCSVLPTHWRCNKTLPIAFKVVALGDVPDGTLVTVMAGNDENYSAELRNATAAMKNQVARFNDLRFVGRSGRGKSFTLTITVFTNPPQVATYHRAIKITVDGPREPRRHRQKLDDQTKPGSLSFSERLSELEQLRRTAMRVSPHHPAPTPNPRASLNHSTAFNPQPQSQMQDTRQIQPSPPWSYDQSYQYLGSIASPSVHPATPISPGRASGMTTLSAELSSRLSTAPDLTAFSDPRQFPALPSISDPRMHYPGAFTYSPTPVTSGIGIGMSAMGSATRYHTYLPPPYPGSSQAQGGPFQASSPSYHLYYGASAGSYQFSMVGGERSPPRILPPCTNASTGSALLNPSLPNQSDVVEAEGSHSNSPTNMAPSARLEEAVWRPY
Target sequence (Q13951 whole entry, looked up): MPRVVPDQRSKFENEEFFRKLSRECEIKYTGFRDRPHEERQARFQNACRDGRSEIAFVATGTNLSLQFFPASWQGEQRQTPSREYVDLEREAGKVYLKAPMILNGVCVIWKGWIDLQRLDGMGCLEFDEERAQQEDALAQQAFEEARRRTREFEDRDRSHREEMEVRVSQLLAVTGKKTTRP
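His-tagged CBF-beta and biotinylated RUNX1 (30 nM each) were premixed 20 min at room temperature, exposed to compound for 15 min, then given nickel-chelate and streptavidin AlphaScreen beads (50 ng each). After 90 min, AlphaScreen signal was read.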
Tau ThT inhib: tau fibrillization inhibition (ThT binding); recombinant tau K18 P301L (four-repeat tau fragment), heparin-induced fibrillization, ThT fluorescence; Potency, µM (series often up to 57.4 µM), most hits filed as inhibitors; 2.1% of 270,000 active; also: nearly all actives have a fitted effect of over 55% in size
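Heparin-induced (20 uM) aggregation of recombinant human K18 P301L tau, 15 uM unlabeled with 0.24 uM labeled, pH 7 acetate buffer, 6 hr at 37 C with compound. Fibrils quantified by 30 uM ThT fluorescence after 1 hr ambient incubation.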
Tau FP inhib: inhibitors of human tau fibril formation. P10636. K18 P301L tau heparin fibrillization, Alexa594 FP, 6 h. Potency, µM (titrated, usually from 57.7 µM), actives largely listed as inhibitors. 0.39% of 280,000 active; also: nearly all actives have a fitted effect of over 55% in size
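Human K18 P301L fragment (15 uM unlabeled plus 0.24 uM Alexa 594-labeled) in 100 mM sodium acetate pH 7 with compound, aggregation induced by 20 uM heparin for 6 hr at 37 C. ThT (30 uM) added for 1 hr, then Alexa 594 FP read.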
A number is an active result; i = inactive; ? = inconclusive; nt = no result given; ! = not confirmed by another sample; [ ] = remark or other dose. Unless noted, calls follow the shape of the dose curve; as a rule, active = well fitted curve in the direction sought with a large enough effect; inconclusive = small, poorly fitted or top-dose-only effect, or another doubt; inactive = no such curve, though single readings can be large; an effect the other way counts as inactive or inconclusive.

SMILES | KDM4E inh | LMNA splice mod | Tau fluor counter | CBFb-RUNX1 inh | Tau ThT inhib | Tau FP inhib
COc1cc(/C=C2\SC(=O)N(Cc3ccc(Cl)cc3)C2=O)cc([N+](=O)[O-])c1O | ? | ? | i | ? | 13µM | i
CCOc1cccc(/C=N/NC(=O)CC2C(=O)NN=C2C)c1O (stereo unspecified) | i | nt | i | i | i | i
CCc1ccc(OCC(=O)NC2CC(C)(C)NC(C)(C)C2)cc1 | i | i | i | i | 12.6µM | i
CC(=O)Nc1ccc(-c2csc(Nc3cccc(C)n3)n2)cc1 | i | nt | 20µM[quencher] | i | ? | i
C[C@H](NC(=O)[C@@H]1C[C@H]1[C@@H](NC(=O)OCc1ccccc1)c1ccccc1)c1ccccc1 | i | nt | i | i | i | i
CCOC(=O)C1=C(C)Nc2sc(C(=O)c3ccc(OC)cc3)c(N)c2C1c1ccc(C(=O)OC)cc1 (stereo unspecified) | i | i | 5µM[quencher] | i | i | i
c1ccc2c(Cc3c[nH]c4ccccc34)c[nH]c2c1 | i | nt | 15.8µM![quencher] | i | ? | ?
CCOC(=O)c1c(-c2ccccc2)csc1NC(=O)c1nc(SCC)ncc1Cl | nt | nt | i | nt | i | i
O=C(CSC1=NCCS1)NC(c1ccccc1)c1ccccc1 | i | i | i | i | 15.8µM | ?
Cc1ccc(-c2nc(C)c(CCNC(=O)C(=O)Nc3cc(C)ccc3C)s2)cc1 | nt | i | i | nt | ? | i
Cc1c(NC(=O)c2cc([N+](=O)[O-])ccc2N2CCOCC2)cccc1-c1nc2ccccc2o1 | nt | nt | ? | nt | ? | i
O=C(NN1C(=O)/C(=C/C=C/c2ccccc2)SC1=S)c1ccncc1 | i | nt | ? | i | 11.2µM | i
COc1ccc(-c2onc(C)c2-c2ccccc2)c(O)c1 | i | i | i | i | i | i
Oc1ccc2ccccc2c1N=Nc1ccccn1 | ? | ? | ? | nt | 5µM | i
O=C1/C(=C\c2ccc(O)c(O)c2)C(c2ccccc2)=NN1c1ccccc1 | 14.1µM | i | ? | ? | ? | i
CCN1CCc2c(sc(-n3cccc3)c2C(C)NC(=O)Nc2ccc(Br)cc2)C1 (stereo unspecified) | nt | ? | ? | nt | i | 25µM
O=C(O)CCCCCn1c(SCC(=O)c2ccc(O)c(O)c2)nc2ccsc2c1=O | 10µM | ? | i | i | ? | i
CCN1Cc2cccc(C(=O)Nc3ccc(F)cc3)c2C1=O | nt | nt | i | nt | i | i
CC(=O)c1cccc(NC(=O)c2nc(-c3ccccc3)n(-c3cccc(Cl)c3)n2)c1 | nt | nt | i | nt | i | i
COc1ccccc1NC(=S)NNC(=O)c1ccc(O)cc1 | i | i | i | i | i | i
COC1=C(c2ccccc2)C(=O)c2ccccc2C1=O | i | i | i | i | ? | i
COc1ccc(-c2nc3c(C#N)c[nH]n3c2NC2CCCC2)c(OC)c1 | nt | nt | i | nt | ? | i
COc1ccc(Nc2nnc(-c3cc4c(ccc5ccccc54)oc3=O)s2)cc1 | nt | nt | ? | nt | 5µM | i
COc1ccc(Cl)cc1NC(=O)c1c(NCc2cccs2)sc2c1CCCC2 | nt | i | ? | nt | ? | i
CC(=O)c1ccc(NC(=S)Nc2ccn(Cc3ccc(Br)cc3)n2)cc1 | i | ? | 10µM[quencher] | i | i | ?
SMILES | KDM4E inh | LMNA splice mod | Tau fluor counter | CBFb-RUNX1 inh | Tau ThT inhib | Tau FP inhib
CC1CCN(C(=O)c2cnn(-c3ccc(Cl)cc3)c2C2CCN(C(=O)OC(C)(C)C)CC2)CC1 | nt | ? | i | nt | i | i
Oc1ccc(C2CNCCc3c2cc(O)c(O)c3Cl)cc1 (stereo unspecified) | ? | ? | i | i | ? | i
COc1ccc(-c2c(-c3ccc(O)cc3O)n[nH]c2C)cc1OC | i | ? | i | i | i | i
CC(C)c1ccc(/C=C2\CC/C(=C\C=N\N(C)C)C2=O)cc1 | ? | i | i | i | 3.16µM | ?
C=CCS/C(N)=N\N=C\c1c(O)ccc2ccccc12 | ? | nt | 11µM[quencher] | i | ? | i
CC(C)[C@H](NC(=O)[C@@H]1CSSC[C@H](NC(=O)[C@H](CC(=O)O)NC(=O)[C@H](C)NC(=O)[C@@H](NC(=O)CNC(=O)[C@H](C)N)[C@@H](C)O)C(=O)N[C@@H](Cc2ccccc2)C(=O)N[C@@H](Cc2c[nH]c3ccccc23)C(=O)N[C@@H](CCCCN)C(=O)N[C@@H](Cc2ccc(O)cc2)C(=O)N1)C(=O)O | nt | nt | nt | i | nt | nt
Cc1ccc(S(=O)(=O)c2ccccc2)cc1S | i | i | i | i | 28µM | ?
COc1ccc(Nc2ncc(C(=O)Nc3cccc(Cl)c3)c3ccccc23)cc1 | nt | nt | 8.9µM[quencher] | nt | ? | i
CC(=O)Nc1ccc(N2CCCC2)cc1 | ? | i | ? | i | 28µM | ?
CCOc1cc(/C=N/NC(=O)c2cccs2)cc([N+](=O)[O-])c1O | i | nt | ? | i | 10µM | i
COc1ccc(OC2C(O)COC2/C=C/C#Cc2ccccc2)cc1 (stereo unspecified) | nt | nt | i[11.6 µM] | i[13.1 µM] | ? | i[11.6 µM]
COc1ccnc(CSC(N)=Nc2ccccc2OC)c1 | i | i | i | i | 32µM | ?
COc1ccccc1Nc1cc(C(=O)NC2CCC(C)CC2)c2ccccc2n1 (stereo unspecified) | nt | nt | i | nt | i | i
COc1ccc(OC)c(N=c2oc3cc(O)ccc3cc2C(N)=O)c1 | ? | i | ? | i | 32µM | ?
O=C(NCc1nc2ccccc2[nH]1)c1ccc(S(=O)(=O)N2CCOCC2)cc1 | ? | i | i | i | i | i
CCOC(=O)c1sc(NC(=O)c2cc3nc(-c4ccc(Br)cc4)cc(C(F)(F)F)n3n2)c(C(=O)OCC)c1C | nt | ? | i | nt | i | i
COc1ccc(OC)c(Nc2nc(-c3cccs3)cs2)c1 | i | i | 16µM[quencher] | i | ? | i
CCOC(=O)c1cc(C(=O)OCC)c(=O)[nH]c1C | i | ? | i | i | ? | i
COn1c(SCc2ccc(C)cc2C)nc2ccccc2c1=O | i | i | i | i | ? | i
O=C(Nc1nnc(S(=O)(=O)N2CCCCCC2)s1)c1ccc(Br)cc1 | nt | ? | ? | nt | ? | i
COc1cccc(CC(=O)Nc2ccc3nc(Nc4cccc(C(F)(F)F)c4)cc(C)c3c2)c1 | nt | ? | 7.1µM[quencher] | nt | ? | ?
C=CCN1CCc2cc(O)c(O)cc2C(c2ccccc2)C1 (stereo unspecified) | ? | ? | i | i | i | i
Cc1ccc(S(=O)(=O)Nc2nsc(N)n2)cc1 | i | i | i | i | 11µM | 18µM
Cc1nc(S/C(=C/c2ccc(-c3cc(Cl)ccc3C)o2)C(=O)O)n[nH]1 | 5µM | nt | i | i | 11µM | i
CC1=C(C#N)C(=O)NC(=O)/C1=C\c1ccc(-c2ccc(C)cc2[N+](=O)[O-])o1 | ? | i | ? | i | 16µM | ?
COc1ccc(CNC(=O)C(C#N)c2nc3ccccc3nc2N2CCCC2)cc1 (stereo unspecified) | ? | ? | i | i | i | i
Fc1ccc(CNc2nc3ccc(Cl)cc3n3nnnc23)cc1 | nt | nt | i | nt | i | i
COC(=O)c1c(-c2cccs2)csc1NC(=O)c1ccc(Br)cc1 | nt | i | i | nt | 16µM | ?
O=C(O)CN1C(=O)/C(=C/c2ccc(N3CCCCC3)o2)SC1=S | 32µM | nt | i | i | 16µM | ?
